The list is not random: actives were taken first. Their share in the collection is about 2.5%.
ROS inducer: inducers of reactive oxygen species in cancer cells; U2OS ROS induction, H2DCF-DA fluorescence; ROS induction (% of piperlongumine), % at 10 µM; 2% of 46,000 active; in the data active means ROS induction above about 79%, passing the limit was not always enough;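 further: 0% = DMSO vehicle median and 100% = reference compound median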
YB-1 expression: YB-1 expression inhibition; delta delta Cp (YB-1 minus CDIP) (test concentration not listed); 0.37% of 30,000 active; U2OS, qRT-PCR YB-1 vs CDIP delta delta Cp, 16 h; hits give high values; zero = DMSO, each unit about twofold;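 active means delta delta Cp rounded down to an integer at or above 3, about 3 SD of DMSO wells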;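 further: higher means less YB-1 transcript or more CDIP transcript relative to DMSO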
BJeLR viab HTS: lowers viability of BJeLR cells; BJeLR fibroblasts viability, CellTiterGlo ATP luminescence, 48 h; HRASV12, hTERT and SV40 LT/ST transformed; viability loss activity score, % (no concentration beside the values); 0.64% of 30,000 active; AID 2275; in the data active means viability loss activity score above about 50%;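 further: higher score means fewer live cells and less ATP luminescence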
MITF inh: inhibitors of MITF | 0.28% of 37,000 active | inhibition, % (concentration not given with the values) | TRPM1 promoter luciferase, luminescence, 24 h; in the data active means inhibition above about 85%;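 further: human melanocyte line stably carrying TRPM1 promoter luciferase reporter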
Active calls of the source: *; . = no result shown.

SMILES	ROS inducer	YB-1 expression	BJeLR viab HTS	MITF inh
C[C@H]1CN([C@@H](C)CO)C(=O)c2cccc(NC(=O)Nc3ccc4c(c3)OCO4)c2O[C@H]1CN(C)Cc1ccc(-c2ccccc2)cc1	102.0*	0.584	3.5	-21.9
COc1cc2c(cc1OC)C(COc1ccc(F)cc1)N(C(=O)c1ccc(Cl)cc1)CC2 (stereo not drawn)	25.1	.	-4.5	.
COCCOC(=O)N1C(=O)[C@@]2(c3ccccc31)[C@H](C(N)=O)[C@H]1C(=O)O[C@H](c3ccccc3)[C@H](c3ccccc3)N1[C@@H]2c1ccc(OCCO)cc1	123.9*	0.608	.	.
Cc1ccc2oc(-c3cc(NC(=O)c4ncn[nH]4)ccc3O)nc2c1	146.5*	.	.	-8.4
C[C@@H]1CCCCO[C@@H](CN(C)C(=O)Nc2cccc3ccccc23)[C@@H](C)CN([C@H](C)CO)C(=O)c2cc(NC(=O)NC3CCCCC3)ccc2O1	46.5	0.0909	.	2.3
O=C(c1ccc(CN2CCc3ccccc3C2)cc1)N1CCCCCC1	.	.	3.0	.
C[C@@H]1CCCCO[C@H](CN(C)C(=O)CCC(F)(F)F)[C@@H](C)CN([C@H](C)CO)C(=O)c2cc(N(C)C)ccc2O1	4.1	9.88*	.	-2.5
CC1=CC(C)(C)N(S(=O)(=O)c2ccc(C)cc2)c2ccccc21	19.9	-0.277	56.7*	59.4
O=S(=O)(Nc1ccncc1)c1ccc2ccccc2c1	0.7	.	-1.8	.
CC1=CC(C)(C)N(C(=O)Nc2ccc(C)cc2)c2ccccc21	.	.	3.3	.
O=C(N/N=C/c1cc(Cl)cc(Cl)c1O)c1ccccn1	7.5	-0.376	.	.
CC(C)n1c2ccccc2c2nnc(SCCCC(=O)c3ccc(F)cc3)nc21	7.3	.	6.5	.
C[C@H](CO)N1C[C@H](C)[C@H](CN(C)C(=O)Nc2ccc(F)cc2)Oc2ncc(-c3ccccc3)cc2C1=O	42.3	0.111	.	.
CC1CCCC(NC(=O)c2ccc3c(SCC(=O)O)c4c(nc3c2)CCC4)C1C (stereo not drawn)	-9.4	.	-7.7	.
Cc1noc(C)c1NC(=O)Nc1cccc2c1O[C@H](CN(C)S(C)(=O)=O)[C@@H](C)CN([C@H](C)CO)C2=O	-6.5	0.0798	-0.9	3.5
C[C@@H]1CN([C@@H](C)CO)C(=O)c2cccc(NC(=O)Nc3ccccc3)c2O[C@@H]1CN(C)Cc1ccc(-c2ccccc2)cc1	82.4*	1.12	-0.1	-17.1
Cn1cccc1Cc1nnc(SCC(=O)N2CCCCC2)n1CCc1ccccc1	-8.2	.	1.0	.
O=C(CCS(=O)(=O)c1nc(-c2ccccc2)cc(C(F)(F)F)n1)Nc1ccc(Cl)cc1Cl	100.6*	.	.	9.6
CCCCc1ccc2nc(NC(=O)OC)[nH]c2c1	10.2	0.104	66.5*	19.8
COc1c(Cc2ccccc2O)c(O)c(Cc2ccccc2O)c(O)c1C(=O)CCc1ccccc1	16.4	0.336	5.9	91.1*
Cc1ccc(N/C(N)=N/c2nc(C)cc(=O)[nH]2)c(C)c1	-8.3	.	-0.6	.
Cc1ccc(NC(=O)c2oc3ccccc3c2NC(=O)c2ccccc2)cc1	41.6	.	2.3	.
O=C1O[C@@H](c2ccccc2)[C@@H](c2ccccc2)N2[C@@H](c3ccccc3OCCO)[C@]3(C(=O)Nc4ccccc43)[C@@H](C(=O)N3CCN(c4ncccn4)CC3)[C@H]12	121.8*	0.329	.	.
Cc1ccc(S(=O)(=O)N(C)C[C@H]2Oc3ccc(NC(=O)Nc4c(C)noc4C)cc3CC(=O)N([C@@H](C)CO)C[C@H]2C)cc1	-11.0	9.83*	.	8.1
C[C@H]1CN([C@@H](C)CO)C(=O)c2cc(NC(=O)CCN3CCOCC3)ccc2O[C@H]1CN(C)S(=O)(=O)c1ccccc1	-5.7	-0.102	2.0	6.7
SMILES	ROS inducer	YB-1 expression	BJeLR viab HTS	MITF inh
O=C1O[C@@H](c2ccccc2)[C@@H](c2ccccc2)N2[C@@H](c3ccccc3OCCO)[C@]3(C(=O)Nc4ccc(C#CCCO)cc43)[C@@H](C(=O)N3CCN(c4ncccn4)CC3)[C@H]12	94.0*	-0.474	.	.
Cc1ccnc(NC(=O)CCNS(=O)(=O)c2ccc3c(c2)c(=O)n(C)c(=O)n3C)c1	.	.	3.3	.
COC(=O)C1=C2C(=O)c3c(O)cc(CO)cc3OC2C(O)C=C1 (stereo not drawn)	146.1*	-0.14	-5.1	19.0
COc1ccc(CN(C)C[C@@H]2Oc3ccc(NC(=O)c4ccncc4)cc3C(=O)N([C@H](C)CO)C[C@H]2C)cc1	149.3*	-0.295	-0.2	-1.3
C[C@@H]1CCCCO[C@@H](CN(C)C(=O)Nc2ccccc2)[C@@H](C)CN([C@H](C)CO)C(=O)c2cc(NC(=O)CCC(F)(F)F)ccc2O1	95.1*	-0.405	.	-8.8
C[C@@H]1CN([C@@H](C)CO)C(=O)c2cccc(NC(=O)c3nc4ccccc4s3)c2O[C@H]1CN(C)S(=O)(=O)c1ccc(Cl)cc1	79.7*	-0.0554	-5.9	28.2
O=[N+]([O-])c1ccccc1-c1ccc(-c2nn3c(-c4ccccc4)nnc3s2)o1	174.0*	.	.	-42.2
